Data published in PubChem BioAssay (NCI).
The panel holds about 79,000 compounds, 15% with a hit somewhere; the sample as a whole holds those more often. A number with no mark means an inactive call. Active and inactive are the calls of the source. No stated cut-off is given here; in the data, active means growth inhibition above about 70%; inactive means the rest.

How the values were obtained:
[1] = NCI Yeast Anticancer Drug Screen. Data for the rad50 strain (AID 155);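 further: 0% = growth of vehicle-only cultures of the same strain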; conditions: S. cerevisiae rad50 strain growth inhibition, stronger effect = higher value
Procedure, shortened: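 Yeast carrying a defined DNA repair defect were exposed to test compounds, and growth was compared with vehicle-treated controls to give percent inhibition.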

[2] = NCI Yeast Anticancer Drug Screen. Data for the mec2-1 strain (AID 157); conditions: S. cerevisiae mec2-1 strain, stronger effect = higher value
Procedure, shortened: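 Cells of the genetically defined mec2-1 yeast strain are incubated with test compound. Inhibition of growth is calculated against vehicle-treated controls.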

[3] = NCI Yeast Anticancer Drug Screen. Data for the sgs1 mgt1 strain (AID 161);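 further: 0% = growth of cultures given vehicle only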; conditions: S. cerevisiae sgs1 mgt1 strain, stronger effect = higher value
Procedure, shortened: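 Test agents were incubated with a DNA-repair-mutant yeast strain. Growth was then read and compared against vehicle-treated controls.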

[4] = NCI Yeast Anticancer Drug Screen. Data for the cln2 rad14 strain (AID 165);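 further: 0% = growth equal to vehicle treated cultures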; conditions: S. cerevisiae cln2 rad14 strain, stronger effect = higher value
Procedure, shortened: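 The screen exposed genetically defined yeast (cln2 rad14) to test compounds and scored growth inhibition relative to vehicle-treated controls.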

[5] = NCI Yeast Anticancer Drug Screen. Data for the bub3 strain (AID 167); conditions: S. cerevisiae bub3 mutant strain, stronger effect = higher value
Procedure, shortened: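 Compounds were applied to a genetically altered yeast strain carrying a cell-cycle control defect. Growth inhibition was scored against vehicle-treated controls.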

[6] = NCI Yeast Anticancer Drug Screen. Data for the mlh1 rad18 strain (AID 175); conditions: S. cerevisiae mlh1 rad18 strain growth inhibition, stronger effect = higher value
Procedure, shortened: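 Compound-treated yeast growth, normalised to vehicle controls. Strain bears defined DNA repair mutations.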

[7] = at 5.0 µM (retest, dose inferred, filed as 0.5)
[8] = at 50.0 µM (retest, dose inferred, filed as 5.0)

| Structure (SMILES) | growth inhibition [1, 7] | growth inhibition [1, 8] | growth inhibition ([1]; at 50.0 µM) | growth inhibition [2, 7] | growth inhibition [2, 8] | growth inhibition ([2]; at 50.0 µM) | growth inhibition [3, 7] | growth inhibition [3, 8] | growth inhibition ([3]; at 50.0 µM) | growth inhibition [4, 7] | growth inhibition [4, 8] | growth inhibition ([4]; at 50.0 µM) | growth inhibition [5, 7] | growth inhibition [5, 8] | growth inhibition ([5]; at 50.0 µM) | growth inhibition [6, 7] | growth inhibition [6, 8] | growth inhibition ([6]; at 50.0 µM) |
| --- | --- | --- | --- | --- | --- | --- | --- | --- | --- | --- | --- | --- | --- | --- | --- | --- | --- | --- |
| O=C(O)CP(=O)(c1ccccc1)c1ccccc1.O=C(O)CP(=O)(c1ccccc1)c1ccccc1.[Cd] | 33% | 88% (active) | 83.4% (active) | 40% | 51% | 42.6% | 11% | 47% | 56% | -3% | 48% | 58.9% | 4% | 43% | 26.9% | 17% | 57% | 57.8% |
| C[C@@H]1CCC2[C@@H](C)[C@H](O[C@H]3O[C@@H]4O[C@@]5(C)CCC6[C@H](C)CCC([C@H]3C)[C@]64OO5)O[C@@H]3O[C@@]4(C)CCC1[C@@]23OO4 (some centres not stated) | 92% (active) | 93% (active) | 90.2% (active) | 95% (active) | 94% (active) | 91.6% (active) | 94% (active) | 95% (active) | 92% (active) | 79% (active) | 93% (active) | 89.7% (active) | 92% (active) | 94% (active) | 91.2% (active) | 93% (active) | 93% (active) | 90.8% (active) |
| CCCCCCCC1(c2ccc(N)cc2)CCC(=O)NC1=O (configuration not stated) | 31% | 36% | 73% (active) | 0% | 61% | 27.9% | 8% | 96% (active) | 54.2% | -8% | 26% | 33.8% | 0% | 21% | 56% | -2% | 35% | 37.1% |
| CC1=C(CO)C(=O)OC(C(C)C2CCC3C4CC5OC56C(O)C(N5CC5)=CC(=O)C6(C)C4CCC23C)C1 (configuration not stated) | -7% | 43% | 76.8% (active) | 3% | 49% | 75.5% (active) | -2% | 42% | 70.2% (active) | 23% | 57% | 28.9% | 13% | 77% (active) | 75.2% (active) | -1% | 78% (active) | 69.8% |
| CCN(CC)CC(=O)c1ccc2c(ccc3ccccc32)c1 | 15% | 98% (active) | 99.2% (active) | 26% | 100% (active) | 99.5% (active) | 6% | 99% (active) | 99.5% (active) | -1% | 97% (active) | 99.3% (active) | 8% | 99% (active) | 99.2% (active) | 43% | 99% (active) | 99.3% (active) |
| O=C(N/N=C/c1ccc(F)cc1)c1ccc(N(CCCl)CCCl)cc1 | -7% | -5% | 38.9% | -12% | -11% | 18.2% | -20% | 2% | 56.8% | -26% | -34% | 25.2% | -3% | 3% | 27.8% | -3% | -8% | 59.3% |
| COC1=C(C)C(=O)c2c(c(COC(N)=O)c3n2CC2C3N2C)C1=O (configuration not stated) | 37% | 65% | 93% (active) | 2% | 52% | 95.3% (active) | 30% | 74% (active) | 73.8% (active) | -8% | 72% (active) | 87.1% (active) | 8% | 27% | 78.1% (active) | 13% | 93% (active) | 96% (active) |
| CC[CH2][Sn]([F])([F])[CH2]CC | 20% | 94% (active) | 83% (active) | 12% | 97% (active) | 87.7% (active) | 11% | 94% (active) | 84.7% (active) | 17% | 91% (active) | 83.5% (active) | 14% | 96% (active) | 81.2% (active) | 13% | 95% (active) | 86.5% (active) |
| CC(=O)O.[Au].c1ccc([PH+](c2ccccc2)c2ccccc2)cc1 | 99% (active) | 98% (active) | 98.2% (active) | 98% (active) | 98% (active) | 98.2% (active) | 99% (active) | 55% | 98% (active) | 99% (active) | 96% (active) | 98% (active) | 100% (active) | 98% (active) | 98.2% (active) | 99% (active) | 97% (active) | 97.6% (active) |
